Only some compounds are listed: those with a hit (about 2.4% of all), similar ones and a draw of the others.
Rango release inh = prevents RanGTP from dissociating the Rango-importin beta complex | Biochemical FRET Rango-importin beta, RanGTP-induced dissociation | AID 540253 | Potency, µM (top dose mostly 46.1 µM) | O95149+P62826 | 340,000 compounds, 0.071% hits; calls by dose curve; further: nearly all actives have a fitted effect of over 45% in size
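Recombinant Rango FRET biosensor (EYFP–snurportin 1 IBB–cerulean CFP10) at 0.1 uM premixed with 0.25 uM importin beta in PBS, 1 mM DTT, 0.02% Tween-20, 0.1% BSA. Compound added 5 min; RanGTP-RCC1 (0.6 uM Ran, 2 mM GTP, 0.2 uM RCC1) then triggers release, read at 45 min.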
Tb PFK block = inhibitors of T. brucei phosphofructokinase; T. brucei PFK, ADP-Glo luminescence; Potency, µM (doses to about 57.5 µM), hits mostly inhibitors; 330,000 compounds, 0.17% hits; AID 485367; further: nearly all actives have a fitted effect of over 60% in size
Target sequence (O15648 whole entry, looked up): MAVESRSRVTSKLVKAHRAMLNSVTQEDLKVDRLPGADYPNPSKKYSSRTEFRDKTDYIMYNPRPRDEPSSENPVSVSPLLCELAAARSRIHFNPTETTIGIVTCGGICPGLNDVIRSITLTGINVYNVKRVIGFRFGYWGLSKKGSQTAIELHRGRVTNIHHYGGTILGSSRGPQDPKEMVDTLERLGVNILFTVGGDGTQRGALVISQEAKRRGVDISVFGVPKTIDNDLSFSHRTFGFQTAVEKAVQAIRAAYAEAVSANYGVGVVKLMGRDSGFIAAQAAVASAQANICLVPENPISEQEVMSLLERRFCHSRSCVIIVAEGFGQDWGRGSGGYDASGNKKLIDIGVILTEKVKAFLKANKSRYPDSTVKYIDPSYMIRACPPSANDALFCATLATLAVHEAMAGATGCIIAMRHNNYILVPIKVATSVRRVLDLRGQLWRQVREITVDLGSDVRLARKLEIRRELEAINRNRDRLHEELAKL
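Luminescent ADP detection (ADP-Glo, two-step: ATP depletion then ADP-to-ATP conversion for luciferase) reported PFK activity after 45 min room-temperature reaction of 1.25 nM enzyme with 0.5 mM F6P and 0.1 mM ATP at pH 8.0.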
Tb PGK inh = blocks T. brucei phosphoglycerate kinase; PGK/GAPDH coupled, Kinase-Glo luminescence, 60 min; Potency, µM (top dose mostly 57.5 µM), hits mostly inhibitors; 380,000 compounds, 0.043% hits; AID 602233; further: nearly all actives have a fitted effect of over 60% in size
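Luminescent ATP detection (Kinase-Glo Plus) follows a 60-minute room-temperature incubation, with wells lacking PGK as controls. Buffer: 100 mM TEA (pH 7.6), 5 mM MgCl2, 0.01% Tween-20. Coupling enzyme GAPDH (100 nM final) supplies unstable 1,3-BPG in-well.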
ELG1 repair inh = inhibitors of ELG1-dependent DNA repair in HEK293T cells | 330,000 compounds, 2.3% hits | Potency, µM (highest dose often 46.1 µM), usual class: inhibitors | HEK293T ELG1-luciferase reporter, luminescence, 16 h; DNA damage induced by 5-fluorouridine; further: nearly all actives have a fitted effect of over 55% in size
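Reporter activity after DNA damage by 5-fluorouridine is monitored. Compound-treated cells incubate 16 hr at 37 °C, then ONE-Glo is added for 30 min before luminescence reading.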
PKM2 act = activators of human pyruvate kinase M2; Potency, µM (top dose mostly 57.5 µM), hits mostly activators; 260,000 compounds, 0.34% hits; AID 1631; purified PKM2, Kinase-Glo ATP luminescence, activation; response scale: 0% is enzyme alone, no compound; further: nearly all actives have a fitted effect of over 55% in size
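Kinase-Glo luminescence reports ATP generated from ADP (0.1 mM) and PEP (0.5 mM) by purified hPK-M2 after 1 h at room temperature, pH 7.2 imidazole buffer; intermediate enzyme activity allows detecting inhibitors and activators.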
Rango-impB inh = Rango-importin beta binding inhibition; AID 540263; 340,000 compounds, 0.031% hits; Rango CFP/YFP FRET sensor + importin beta, 45 min; Potency, µM (series often up to 92.2 µM); Q14974; calls by dose curve; further: nearly all actives have a fitted effect of over 15% in size
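FRET biosensor Rango (snurportin 1 IBB between N-terminal EYFP and C-terminal Cerulean), 50 nM in PBS/1 mM DTT/0.02% Tween-20/0.1% BSA, preincubated 5 min RT with compound; 0.125 microM importin beta added, 45 min RT, CFP/YFP FRET ratio read.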
A number is an active result. Unless noted, the call rests on the fitted dose curve; in most records, active means well fitted curve in the direction sought with a large enough effect; inconclusive means small, poorly fitted or top-dose-only effect, or another doubt; inactive means no such curve, though single readings can be large; an effect the other way counts as inactive or inconclusive.

For Cc1ccccc1N1CCN(c2ncnc3scc(-c4cccs4)c23)CC1 the results were Rango release inh inactive, Tb PFK block inactive, Tb PGK inh inactive, ELG1 repair inh inactive, PKM2 act inactive and Rango-impB inh inactive.
For CCOC(=O)/C(=C\c1ccc(OC(F)F)cc1)C1=Nn2c(nnc2-c2ccc(Cl)cc2)SC1 the results were Rango release inh inactive, Tb PFK block inactive, Tb PGK inh inactive, ELG1 repair inh 12µM, PKM2 act inactive and Rango-impB inh inactive.
O=C(Nc1ccc2c(c1)C(=O)NC2=O)c1ccc(S(=O)(=O)N2CCCC2)cc1 was read as Rango release inh inactive, Tb PFK block inactive, Tb PGK inh inactive, ELG1 repair inh inactive, PKM2 act inactive and Rango-impB inh inactive.
COC(=O)[C@@]1(Cc2ccccc2)[C@H]2C(=O)N(C)C(=O)[C@H]2[C@H]2CN=C(SCc3ccc(Cl)cc3)N21 was read as Rango release inh inactive, Tb PFK block inactive, Tb PGK inh inactive, ELG1 repair inh inactive and Rango-impB inh inactive.
For Cc1c(Cc2ccccc2)c(=O)oc2c(O)c(O)ccc12 the results were Rango release inh inconclusive, Tb PFK block inactive, Tb PGK inh inconclusive, ELG1 repair inh inactive, PKM2 act 20µM and Rango-impB inh inconclusive.
CCOC(=O)c1sc2nc(C)nc(NCCc3ccccn3)c2c1C was read as Rango release inh inactive, Tb PFK block inactive, Tb PGK inh inactive, ELG1 repair inh 20.6µM, PKM2 act inactive and Rango-impB inh inconclusive.
For O=C(Nc1nc2ccccc2n1CCN1CCOCC1)c1ccc(COc2ccccc2Br)o1 the results were Rango release inh inactive, Tb PFK block inactive, Tb PGK inh inactive, ELG1 repair inh 21µM, PKM2 act inactive and Rango-impB inh inactive.
For Cc1ccc2c(CN3CCN(Cc4ccc5c(c4)OCO5)CC3)cc(=O)oc2c1C the results were Rango release inh inactive, Tb PFK block inactive, Tb PGK inh inactive, ELG1 repair inh inconclusive, PKM2 act inactive and Rango-impB inh inactive.
For COc1ccc(-c2cc(C(F)(F)F)nc(-n3ccnc3C)n2)cc1 the results were Rango release inh inactive, Tb PFK block inactive, Tb PGK inh inactive, ELG1 repair inh 25.9µM, PKM2 act inactive and Rango-impB inh inactive.
`O=C(CSc1ncn[nH]1)Nc1cc(S(=O)(=O)N2CCCC2)ccc1Cl` gave Rango release inh inactive, Tb PFK block inactive, Tb PGK inh inactive, ELG1 repair inh inactive, PKM2 act inactive and Rango-impB inh inactive.
O=C1C=C(N(CCO)Cc2ccccc2)c2ccccc2C1=O was read as Rango release inh inactive, Tb PFK block inactive, Tb PGK inh inconclusive, ELG1 repair inh 8.2µM and Rango-impB inh inactive.
Screening COc1ccc(-c2oc(NC(=O)CSc3nncn3C)c(C#N)c2-c2ccc(OC)cc2)cc1 returned Rango release inh inactive, Tb PFK block inactive, Tb PGK inh inactive, ELG1 repair inh 18µM, PKM2 act inactive and Rango-impB inh inactive.
CCc1noc(C)c1C(=O)Nc1nc(-c2cc(OC)ccc2OC)cs1 was read as Rango release inh inactive, Tb PFK block inactive, Tb PGK inh inactive, ELG1 repair inh 16.4µM and Rango-impB inh inactive.
For O=S(=O)(c1cccc(Cl)c1)N1CCN(S(=O)(=O)c2ccc3c(c2)OCCO3)CC1 the results were Rango release inh inactive, Tb PFK block inactive, Tb PGK inh inactive, ELG1 repair inh inactive and Rango-impB inh inactive.
`CN(C)S(=O)(=O)c1cccc(NC(=O)c2ccc(S(=O)(=O)N3CCCCC3)cc2)c1` gave Rango release inh inactive, Tb PFK block inactive, Tb PGK inh inactive, ELG1 repair inh inconclusive and Rango-impB inh inactive.
`C/C=C\C=C/C(=O)Nc1cccc(C2=NOC3(C2)C[C@@H](C(N)=O)N(C(=O)c2ccc(Cl)cc2)C3)c1` (stereo not given in full) gave Rango release inh inactive, Tb PFK block inactive, Tb PGK inh inactive, ELG1 repair inh inactive, PKM2 act inconclusive and Rango-impB inh inactive.
For NS(=O)(=O)c1ccc(CCNC(=O)c2ccc([N+](=O)[O-])s2)cc1 the results were Rango release inh inconclusive, Tb PFK block inactive, Tb PGK inh inactive, ELG1 repair inh 13µM and Rango-impB inh inactive.
Screening COc1ccc(-c2cc(C(F)F)n3ncc(C(=O)N4CCCc5ccccc54)c3n2)cc1 returned Rango release inh inactive, Tb PFK block inactive, Tb PGK inh inactive, ELG1 repair inh inactive, PKM2 act inactive and Rango-impB inh inactive.
Screening O=[N+]([O-])c1ccc(Cl)c(/C=N/N2CCN(Cc3ccc(Cl)cc3)CC2)c1 returned Rango release inh inactive, Tb PFK block inactive, Tb PGK inh inactive, ELG1 repair inh inactive, PKM2 act inactive and Rango-impB inh inactive.
CCOC(=O)[C@@H]1[C@H]2COc3ccc(Br)cc3[C@@H]2N2C(=O)N(c3ccc(C(F)(F)F)cc3)C(=O)[C@@]12C was read as Rango release inh inactive, Tb PFK block inactive, Tb PGK inh inactive, ELG1 repair inh inactive, PKM2 act inactive and Rango-impB inh inactive.
S=C1NCN(C2CCCCC2)CN1c1ccccc1 was read as Rango release inh inactive, Tb PFK block inactive, Tb PGK inh inactive, ELG1 repair inh inactive, PKM2 act inactive and Rango-impB inh inactive.
For COc1cc(C(=O)NCc2cccc3ccccc23)cc(Cl)c1OC the results were Rango release inh inactive, Tb PFK block inactive, Tb PGK inh inactive, ELG1 repair inh inconclusive, PKM2 act 18µM and Rango-impB inh inactive.
`CCn1cc(C(=O)NCc2ccncc2)c(=O)c2cc(F)c(N3CCN(C(=O)c4ccco4)CC3)cc21` gave Rango release inh inactive, Tb PFK block inactive, Tb PGK inh inactive, ELG1 repair inh inconclusive, PKM2 act inactive and Rango-impB inh inactive.
CC(C)CCNC(=O)C(c1ccc(O)cc1)N(Cc1cccs1)C(=O)C1COc2ccccc2O1 (stereo not given) was read as Rango release inh inactive, Tb PFK block inactive, Tb PGK inh inactive, ELG1 repair inh 20.6µM, PKM2 act inactive and Rango-impB inh inactive.
Screening COc1cccc(CNC(=O)N2CCN(S(=O)(=O)c3ccc(Cl)cc3)CC2)c1 returned Rango release inh inactive, Tb PFK block inactive, Tb PGK inh inactive, ELG1 repair inh inactive, PKM2 act 14µM and Rango-impB inh inactive.
Screening CC1(c2nnc(-c3ccncc3)o2)CC(c2ccc([N+](=O)[O-])cc2)=NO1 (stereo not given) returned Rango release inh inactive, Tb PFK block inactive, Tb PGK inh inactive, ELG1 repair inh 21µM, PKM2 act inactive and Rango-impB inh inactive.
For O=C(C[n+]1ccn(-c2ccccc2)c1)c1ccc([N+](=O)[O-])cc1 the results were Rango release inh inactive, Tb PFK block inactive, Tb PGK inh inactive, ELG1 repair inh inactive, PKM2 act inactive and Rango-impB inh inactive.
`CN1C(=O)COc2ccc(C(=O)c3oc4ccccc4c3-c3cnc4c(c3)COc3ccccc3-4)cc21` gave Tb PFK block inactive, ELG1 repair inh 9.2µM and PKM2 act inactive.

Compound activity: PubChem BioAssay, National Center for Advancing Translational Sciences (NCATS)
